# Results reported in article PMC7862700, “An all-to-all approach to the identification of sequence-specific readers for epigenetic DNA modifications on cytosine”.
# What was measured:
# Assay in all cases: DAPPL (digital affinity profiling via proximity ligation, sequencing); 10 mM Tris-HCl pH 7.5, 50 mM NaCl, 1 mM DTT, 4% glycerol, room temperature, 30 min; GST-TFs on glutathione beads, 16-mer random dsDNA library, 0.1% formaldehyde crosslink after washing; high values mean tight binding
# FEV = molecular target: T1, FEV (Homo sapiens, UniProt Q99581 1-238); conditions: protein: recombinant; tags: N-terminal GST; dsDNA, one strand shown
# T1 sequence: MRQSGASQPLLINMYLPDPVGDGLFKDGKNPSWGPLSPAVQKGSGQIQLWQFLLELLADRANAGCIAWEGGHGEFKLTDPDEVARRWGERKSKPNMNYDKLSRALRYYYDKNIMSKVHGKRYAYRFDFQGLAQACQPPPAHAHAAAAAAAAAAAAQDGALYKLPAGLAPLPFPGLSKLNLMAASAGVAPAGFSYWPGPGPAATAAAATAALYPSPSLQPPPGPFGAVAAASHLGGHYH
# How it was run: (§1)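 Human transcription factors were made in yeast as GST fusions, captured on glutathione beads and barcoded with DNA. With a tag-only sample included, the pool was incubated with 200 nmole of a random double-stranded 16-mer DNA library in Tris/NaCl/DTT/glycerol buffer at room temperature for 30 min, then crosslinked with 0.1% formaldehyde after washing, ligated by proximity, amplified and sequenced. For binding signal, each hexamer's read frequency for a factor is divided by its frequency for the tag-only sample.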
# ETV5 = ETV5 (Homo sapiens, UniProt P41161 1-510); conditions: protein: recombinant; tags: N-terminal GST; dsDNA, one strand shown
# Chain of ETV5 (P41161 whole entry): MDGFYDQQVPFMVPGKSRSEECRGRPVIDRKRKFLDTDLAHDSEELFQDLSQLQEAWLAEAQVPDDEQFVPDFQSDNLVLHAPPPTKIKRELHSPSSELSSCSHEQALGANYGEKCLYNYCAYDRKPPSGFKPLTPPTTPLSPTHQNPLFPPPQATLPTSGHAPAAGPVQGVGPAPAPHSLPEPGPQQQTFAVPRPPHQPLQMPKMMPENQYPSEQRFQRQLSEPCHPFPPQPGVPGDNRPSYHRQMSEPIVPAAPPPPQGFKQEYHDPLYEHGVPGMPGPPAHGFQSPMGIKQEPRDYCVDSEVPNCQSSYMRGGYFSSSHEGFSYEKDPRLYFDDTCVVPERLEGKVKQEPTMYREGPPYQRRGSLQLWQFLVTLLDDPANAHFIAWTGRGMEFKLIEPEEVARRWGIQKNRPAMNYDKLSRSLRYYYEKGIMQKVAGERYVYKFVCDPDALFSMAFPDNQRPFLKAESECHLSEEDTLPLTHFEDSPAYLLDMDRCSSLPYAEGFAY
# How it was run: as §1
# HSF1 = HSF1 (Homo sapiens, UniProt Q00613 1-529); conditions: protein: recombinant; tags: N-terminal GST; chain copies: 3; dsDNA, one strand shown
# Chain of HSF1 (Q00613 whole entry): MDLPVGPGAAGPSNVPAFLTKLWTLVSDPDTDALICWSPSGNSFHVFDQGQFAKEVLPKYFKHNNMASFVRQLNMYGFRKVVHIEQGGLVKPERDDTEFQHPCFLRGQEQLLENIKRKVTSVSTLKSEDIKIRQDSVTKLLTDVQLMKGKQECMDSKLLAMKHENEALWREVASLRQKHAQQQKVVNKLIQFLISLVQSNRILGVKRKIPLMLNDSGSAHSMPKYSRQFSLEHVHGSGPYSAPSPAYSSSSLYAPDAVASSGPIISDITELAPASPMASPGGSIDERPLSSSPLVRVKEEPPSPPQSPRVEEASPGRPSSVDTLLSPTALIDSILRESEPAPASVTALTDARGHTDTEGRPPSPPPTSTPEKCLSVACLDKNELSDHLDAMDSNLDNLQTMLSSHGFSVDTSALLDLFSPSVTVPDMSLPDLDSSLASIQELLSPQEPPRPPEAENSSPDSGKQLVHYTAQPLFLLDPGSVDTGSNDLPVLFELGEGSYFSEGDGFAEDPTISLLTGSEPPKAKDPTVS
# How it was run: as §1
# SPIC = molecular target: T2, SPIC (Homo sapiens, UniProt Q8N5J4 1-248); conditions: protein: recombinant; tags: N-terminal GST; dsDNA, one strand shown
# T2 sequence: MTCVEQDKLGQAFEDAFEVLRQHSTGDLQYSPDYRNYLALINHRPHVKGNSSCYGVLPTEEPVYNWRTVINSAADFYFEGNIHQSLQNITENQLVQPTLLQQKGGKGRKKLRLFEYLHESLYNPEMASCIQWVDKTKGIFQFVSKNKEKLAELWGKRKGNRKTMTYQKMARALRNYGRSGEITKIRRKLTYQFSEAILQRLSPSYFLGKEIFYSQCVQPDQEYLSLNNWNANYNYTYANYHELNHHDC
# How it was run: as §1
# ELF4 = ELF4 (Homo sapiens, UniProt Q99607 1-663); conditions: protein: recombinant; tags: N-terminal GST; dsDNA, one strand shown
# Chain of ELF4 (Q99607 whole entry): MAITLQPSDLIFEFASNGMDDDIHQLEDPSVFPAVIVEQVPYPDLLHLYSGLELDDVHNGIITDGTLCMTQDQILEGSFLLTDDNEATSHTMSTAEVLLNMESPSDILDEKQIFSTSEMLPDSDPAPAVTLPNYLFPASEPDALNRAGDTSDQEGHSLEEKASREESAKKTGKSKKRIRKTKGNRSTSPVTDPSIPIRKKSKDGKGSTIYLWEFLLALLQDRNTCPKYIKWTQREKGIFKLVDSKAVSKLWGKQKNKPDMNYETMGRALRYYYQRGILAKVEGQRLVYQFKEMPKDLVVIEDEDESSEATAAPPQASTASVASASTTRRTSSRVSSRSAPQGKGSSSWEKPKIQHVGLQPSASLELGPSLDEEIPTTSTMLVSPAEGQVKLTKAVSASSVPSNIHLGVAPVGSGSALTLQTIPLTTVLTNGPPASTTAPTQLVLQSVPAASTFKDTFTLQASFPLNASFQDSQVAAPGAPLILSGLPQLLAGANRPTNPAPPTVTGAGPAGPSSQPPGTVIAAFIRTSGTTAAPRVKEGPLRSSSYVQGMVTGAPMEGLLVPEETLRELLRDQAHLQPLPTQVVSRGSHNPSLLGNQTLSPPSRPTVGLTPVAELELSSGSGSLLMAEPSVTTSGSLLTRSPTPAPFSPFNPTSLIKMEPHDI
# How it was run: as §1
# ELK4 = molecular target: T3, ELK4 (Homo sapiens, UniProt P28324-2 1-405); conditions: protein: recombinant; tags: N-terminal GST; dsDNA, one strand shown
# T3 sequence: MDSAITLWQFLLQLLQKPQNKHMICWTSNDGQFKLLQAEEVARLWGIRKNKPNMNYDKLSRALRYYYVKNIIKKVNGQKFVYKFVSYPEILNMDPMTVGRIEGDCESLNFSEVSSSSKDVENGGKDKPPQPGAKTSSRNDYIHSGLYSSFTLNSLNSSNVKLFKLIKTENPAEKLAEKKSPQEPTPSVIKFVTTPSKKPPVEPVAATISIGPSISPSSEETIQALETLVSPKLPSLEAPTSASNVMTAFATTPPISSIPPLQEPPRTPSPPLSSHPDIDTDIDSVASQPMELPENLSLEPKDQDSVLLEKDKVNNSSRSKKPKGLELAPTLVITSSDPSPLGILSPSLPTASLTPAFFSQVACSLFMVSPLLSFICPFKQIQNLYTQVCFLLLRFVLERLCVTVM
# How it was run: as §1
# ETV2 = molecular target: T4, ETV2 (Homo sapiens, UniProt O00321 1-342); conditions: protein: recombinant; tags: N-terminal GST; dsDNA, one strand shown
# T4 sequence: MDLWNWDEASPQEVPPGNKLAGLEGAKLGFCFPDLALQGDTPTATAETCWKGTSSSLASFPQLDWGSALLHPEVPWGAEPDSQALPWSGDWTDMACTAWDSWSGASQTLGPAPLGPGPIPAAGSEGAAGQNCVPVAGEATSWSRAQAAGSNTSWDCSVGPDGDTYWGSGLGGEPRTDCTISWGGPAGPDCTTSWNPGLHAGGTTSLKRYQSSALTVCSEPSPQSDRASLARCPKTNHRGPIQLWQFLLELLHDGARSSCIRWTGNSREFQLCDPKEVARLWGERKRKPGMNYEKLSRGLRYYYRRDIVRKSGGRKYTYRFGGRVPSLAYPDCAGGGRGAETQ
# How it was run: as §1
# ELF3 = molecular target: T5, ELF3 (Homo sapiens, UniProt P78545 1-371); conditions: protein: recombinant; tags: N-terminal GST; dsDNA, one strand shown
# T5 sequence: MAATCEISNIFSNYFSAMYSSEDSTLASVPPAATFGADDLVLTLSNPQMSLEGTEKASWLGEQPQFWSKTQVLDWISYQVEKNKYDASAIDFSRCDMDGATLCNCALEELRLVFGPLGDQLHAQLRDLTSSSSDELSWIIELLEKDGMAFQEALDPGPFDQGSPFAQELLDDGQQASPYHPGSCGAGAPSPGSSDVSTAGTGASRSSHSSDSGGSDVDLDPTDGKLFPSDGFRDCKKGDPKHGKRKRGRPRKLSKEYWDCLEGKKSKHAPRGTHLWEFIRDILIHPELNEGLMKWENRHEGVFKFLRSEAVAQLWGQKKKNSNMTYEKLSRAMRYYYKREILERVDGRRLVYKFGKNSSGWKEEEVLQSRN
# How it was run: as §1
# CRX = CRX (Homo sapiens, UniProt O43186 1-299); conditions: protein: recombinant; tags: N-terminal GST; dsDNA, one strand shown
# Chain of CRX (O43186 whole entry): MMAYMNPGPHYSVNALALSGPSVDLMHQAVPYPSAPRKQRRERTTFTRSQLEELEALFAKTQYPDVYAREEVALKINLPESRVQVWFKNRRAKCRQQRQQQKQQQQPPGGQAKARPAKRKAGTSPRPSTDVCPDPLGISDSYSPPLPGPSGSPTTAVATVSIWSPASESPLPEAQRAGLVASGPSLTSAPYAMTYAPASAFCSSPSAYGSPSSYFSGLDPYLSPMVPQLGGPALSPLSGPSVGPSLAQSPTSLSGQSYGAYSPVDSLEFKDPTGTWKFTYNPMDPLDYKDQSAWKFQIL
# How it was run: as §1
# ETV1 = ETV1 (Homo sapiens, UniProt P50549 1-477); conditions: protein: recombinant; tags: N-terminal GST; dsDNA, one strand shown
# Chain of ETV1 (P50549 whole entry): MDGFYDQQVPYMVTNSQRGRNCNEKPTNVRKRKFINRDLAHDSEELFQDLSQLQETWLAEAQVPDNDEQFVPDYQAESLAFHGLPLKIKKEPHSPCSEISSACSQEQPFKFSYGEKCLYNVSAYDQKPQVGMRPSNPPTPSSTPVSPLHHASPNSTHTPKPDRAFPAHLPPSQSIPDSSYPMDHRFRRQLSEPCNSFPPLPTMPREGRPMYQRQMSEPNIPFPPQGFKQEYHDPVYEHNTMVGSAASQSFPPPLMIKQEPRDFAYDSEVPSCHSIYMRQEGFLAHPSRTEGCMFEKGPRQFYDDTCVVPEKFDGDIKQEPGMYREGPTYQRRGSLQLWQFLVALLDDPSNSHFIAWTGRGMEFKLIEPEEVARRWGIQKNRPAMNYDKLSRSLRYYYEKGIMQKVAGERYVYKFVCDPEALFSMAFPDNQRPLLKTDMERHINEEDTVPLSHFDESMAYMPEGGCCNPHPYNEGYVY
# How it was run: as §1
# ERF = molecular target: T6, ERF (Homo sapiens, UniProt P50548 1-548); conditions: protein: recombinant; tags: N-terminal GST; dsDNA, one strand shown
# T6 sequence: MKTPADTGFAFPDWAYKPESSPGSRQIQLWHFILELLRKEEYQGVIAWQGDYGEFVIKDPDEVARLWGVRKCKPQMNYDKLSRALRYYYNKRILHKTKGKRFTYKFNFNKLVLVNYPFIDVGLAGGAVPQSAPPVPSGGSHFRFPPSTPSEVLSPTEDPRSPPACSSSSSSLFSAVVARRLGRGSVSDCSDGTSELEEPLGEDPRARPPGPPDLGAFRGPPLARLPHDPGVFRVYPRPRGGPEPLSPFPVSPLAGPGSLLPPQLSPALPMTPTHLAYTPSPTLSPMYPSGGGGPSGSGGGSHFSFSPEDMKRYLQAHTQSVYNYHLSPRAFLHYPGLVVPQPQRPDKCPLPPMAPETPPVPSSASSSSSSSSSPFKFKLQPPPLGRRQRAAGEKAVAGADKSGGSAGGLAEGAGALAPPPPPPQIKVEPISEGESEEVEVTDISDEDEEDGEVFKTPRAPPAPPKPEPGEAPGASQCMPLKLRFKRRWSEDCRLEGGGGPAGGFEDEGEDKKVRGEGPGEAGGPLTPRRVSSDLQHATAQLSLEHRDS
# How it was run: as §1
# ETV3L = molecular target: T7, ETV3L (Homo sapiens, UniProt Q6ZN32 1-361); conditions: protein: recombinant; tags: N-terminal GST; dsDNA, one strand shown
# T7 sequence: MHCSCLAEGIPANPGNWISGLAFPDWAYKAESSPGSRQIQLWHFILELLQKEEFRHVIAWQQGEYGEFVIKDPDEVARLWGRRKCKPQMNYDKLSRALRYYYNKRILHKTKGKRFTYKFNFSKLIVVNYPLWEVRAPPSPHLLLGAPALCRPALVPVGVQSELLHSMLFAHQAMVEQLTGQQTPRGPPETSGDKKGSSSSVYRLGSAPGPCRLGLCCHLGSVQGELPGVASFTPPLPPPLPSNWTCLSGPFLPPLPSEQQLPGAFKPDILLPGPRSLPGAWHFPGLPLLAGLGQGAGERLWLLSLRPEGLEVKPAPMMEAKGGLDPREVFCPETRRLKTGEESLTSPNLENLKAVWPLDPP
# How it was run: as §1
# ETS2 = molecular target: T8, ETS2 (Homo sapiens, UniProt P15036 1-469); conditions: protein: recombinant; tags: N-terminal GST; dsDNA, one strand shown
# T8 sequence: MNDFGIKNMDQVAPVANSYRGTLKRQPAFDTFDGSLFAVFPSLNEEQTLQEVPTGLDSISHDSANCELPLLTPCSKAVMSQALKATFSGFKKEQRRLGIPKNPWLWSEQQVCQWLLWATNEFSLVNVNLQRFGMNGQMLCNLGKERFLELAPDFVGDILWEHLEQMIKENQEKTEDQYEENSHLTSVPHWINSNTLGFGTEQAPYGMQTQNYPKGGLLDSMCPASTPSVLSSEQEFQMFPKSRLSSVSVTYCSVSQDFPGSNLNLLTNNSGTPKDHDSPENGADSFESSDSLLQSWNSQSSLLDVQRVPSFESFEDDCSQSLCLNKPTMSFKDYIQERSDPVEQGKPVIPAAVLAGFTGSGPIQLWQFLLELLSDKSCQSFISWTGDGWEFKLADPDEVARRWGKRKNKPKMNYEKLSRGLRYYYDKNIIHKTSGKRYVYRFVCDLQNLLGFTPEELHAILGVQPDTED
# How it was run: as §1
# SPDEF = molecular target: T9, SPDEF (Homo sapiens, UniProt O95238 1-335); conditions: protein: recombinant; tags: N-terminal GST; dsDNA, one strand shown
# T9 sequence: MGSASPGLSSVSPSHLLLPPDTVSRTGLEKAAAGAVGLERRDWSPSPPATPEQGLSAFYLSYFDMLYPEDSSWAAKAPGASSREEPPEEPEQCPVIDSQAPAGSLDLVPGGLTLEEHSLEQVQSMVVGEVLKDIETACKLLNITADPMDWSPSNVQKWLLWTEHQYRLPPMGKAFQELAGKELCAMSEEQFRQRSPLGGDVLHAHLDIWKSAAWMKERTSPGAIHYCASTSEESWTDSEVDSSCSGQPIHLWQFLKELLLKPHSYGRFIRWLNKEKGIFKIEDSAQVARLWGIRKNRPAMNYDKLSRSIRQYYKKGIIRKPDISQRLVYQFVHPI
# How it was run: as §1
# ETV7 = molecular target: T10, ETV7 (Homo sapiens, UniProt Q9Y603 1-341); conditions: protein: recombinant; tags: N-terminal GST; dsDNA, one strand shown
# T10 sequence: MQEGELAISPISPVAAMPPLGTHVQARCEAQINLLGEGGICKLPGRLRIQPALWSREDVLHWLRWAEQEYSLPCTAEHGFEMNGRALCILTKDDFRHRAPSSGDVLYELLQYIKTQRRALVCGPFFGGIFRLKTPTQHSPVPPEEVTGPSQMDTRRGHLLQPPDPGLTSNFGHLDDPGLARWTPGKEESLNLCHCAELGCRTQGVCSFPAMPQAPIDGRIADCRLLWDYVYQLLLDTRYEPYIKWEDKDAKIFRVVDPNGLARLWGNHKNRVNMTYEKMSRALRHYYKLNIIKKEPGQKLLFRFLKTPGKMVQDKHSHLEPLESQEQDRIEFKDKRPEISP
# How it was run: as §1
# ELF5 = molecular target: T11, ELF5 (Homo sapiens, UniProt Q9UKW6-2 1-255); conditions: protein: recombinant; tags: N-terminal GST; dsDNA, one strand shown
# T11 sequence: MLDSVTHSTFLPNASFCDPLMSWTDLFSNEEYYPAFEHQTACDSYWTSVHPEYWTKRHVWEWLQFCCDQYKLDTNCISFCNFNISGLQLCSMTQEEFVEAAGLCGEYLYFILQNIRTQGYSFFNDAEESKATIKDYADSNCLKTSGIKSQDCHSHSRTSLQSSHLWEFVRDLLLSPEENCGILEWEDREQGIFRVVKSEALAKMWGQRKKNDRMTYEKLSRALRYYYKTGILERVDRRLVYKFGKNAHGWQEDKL
# How it was run: as §1
# ETV3 = molecular target: T12, ETV3 (Homo sapiens, UniProt P41162-2 1-143); conditions: protein: recombinant; tags: N-terminal GST; dsDNA, one strand shown
# T12 sequence: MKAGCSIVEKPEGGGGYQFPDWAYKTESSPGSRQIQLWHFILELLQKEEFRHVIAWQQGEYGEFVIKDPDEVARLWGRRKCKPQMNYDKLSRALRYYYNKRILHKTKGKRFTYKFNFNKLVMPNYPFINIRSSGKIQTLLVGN
# How it was run: as §1
# ETV6 = ETV6 (Homo sapiens, UniProt P41212 1-452); conditions: protein: recombinant; tags: N-terminal GST; dsDNA, one strand shown
# Chain of ETV6 (P41212 whole entry): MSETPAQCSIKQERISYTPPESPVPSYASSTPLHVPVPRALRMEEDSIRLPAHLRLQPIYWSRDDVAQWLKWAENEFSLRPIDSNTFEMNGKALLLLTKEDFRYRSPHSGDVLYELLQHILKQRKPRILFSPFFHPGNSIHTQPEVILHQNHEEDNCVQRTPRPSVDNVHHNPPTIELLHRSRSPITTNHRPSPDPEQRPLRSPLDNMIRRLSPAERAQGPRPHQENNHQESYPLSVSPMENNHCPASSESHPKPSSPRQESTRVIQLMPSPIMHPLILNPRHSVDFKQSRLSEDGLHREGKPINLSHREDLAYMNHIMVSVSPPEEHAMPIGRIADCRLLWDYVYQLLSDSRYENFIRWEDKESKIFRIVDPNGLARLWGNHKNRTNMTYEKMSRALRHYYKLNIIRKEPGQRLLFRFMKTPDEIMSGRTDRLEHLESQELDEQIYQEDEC
# How it was run: as §1
sequence,measurement,setting,value
AACTGC,binding signal,FEV,"1.42 fold enrichment (6-mer frequency, TF over GST control)"
same,binding signal,ETV5,"1.38 fold enrichment (6-mer frequency, TF over GST control)"
same,binding signal,HSF1,"1.07 fold enrichment (6-mer frequency, TF over GST control)"
same,binding signal,SPIC,"1.49 fold enrichment (6-mer frequency, TF over GST control)"
same,binding signal,ELF4,"1.31 fold enrichment (6-mer frequency, TF over GST control)"
same,binding signal,ELK4,"1.33 fold enrichment (6-mer frequency, TF over GST control)"
same,binding signal,ETV2,"1.19 fold enrichment (6-mer frequency, TF over GST control)"
same,binding signal,ELF3,"1.32 fold enrichment (6-mer frequency, TF over GST control)"
same,binding signal,CRX,"1.05 fold enrichment (6-mer frequency, TF over GST control)"
same,binding signal,ETV1,"1.36 fold enrichment (6-mer frequency, TF over GST control)"
same,binding signal,ERF,"1.22 fold enrichment (6-mer frequency, TF over GST control)"
same,binding signal,ETV3L,"1.37 fold enrichment (6-mer frequency, TF over GST control)"
same,binding signal,ETS2,"1.3 fold enrichment (6-mer frequency, TF over GST control)"
same,binding signal,SPDEF,"1.28 fold enrichment (6-mer frequency, TF over GST control)"
same,binding signal,ETV7,"1.3 fold enrichment (6-mer frequency, TF over GST control)"
same,binding signal,ELF5,"1.36 fold enrichment (6-mer frequency, TF over GST control)"
same,binding signal,ETV3,"1.39 fold enrichment (6-mer frequency, TF over GST control)"
same,binding signal,ETV6,"1.3 fold enrichment (6-mer frequency, TF over GST control)"
